TRPV1 ag: human TRPV1 agonism; Q8NER1; TRPV1-expressing cells, Fluo-8 calcium influx, agonist mode; activation, % at 8.33 µM; 0.19% of 320,000 active; AID 540275; in the data active means activation above about 80%; inconclusive means between about 30% and that limit
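Cells expressing TRPV1 were dye-loaded with Fluo-8 and read kinetically: 10 s baseline, 3 min after compound (agonist portion), then 2 min after EC20 capsaicin (allosteric enhancer portion). Calcium-bound dye fluorescence at 480/520 nm.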
gsp ag: agonists of gsp mutant (McCune-Albright syndrome) | AID 624287 | gsp mutant cells, cAMP HTRF, 30 min | Potency, µM (top dose mostly 76.9 µM), most hits filed as activators | 0.13% of 340,000 active; active means well fitted activation curve with a large enough effect; inconclusive means small, poorly fitted or top-dose-only effect, or another doubt; inactive means no such curve, though single readings can be large or run the other way; cell line not stated here;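 further: phosphodiesterase inhibitor Ro 20-1724 added with compounds to block cAMP breakdown; nearly all actives have a fitted effect of over 60% in size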
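Cells stably selected in G418 were plated at 2000/well, grown 16-24 hr, then given compounds in DMSO with the PDE inhibitor […] (300 uM solution added) for 30 min at 37C; cAMP was read by HTRF.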
RXFP1 agonist: agonists of human relaxin receptor RXFP1; Q9HBX9; HEK293T-RXFP1 cAMP TR-FRET, 30 min; response scale: percent of porcine relaxin response, buffer zero; Potency, µM (top dose mostly 57.5 µM), usual class: activators; 0.3% of 370,000 active; AID 2676; active means well fitted activation curve with a large enough effect; inconclusive means small, poorly fitted or top-dose-only effect; further: nearly all actives have a fitted effect of over 60% in size
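cAMP rise read by TR-FRET after 30 min, 37C compound exposure (up to 58 uM) in RXFP1-transfected HEK293 cells with Ro 20174 present. EC50 from Hill-equation fits, with 29 nM porcine relaxin as 100% and buffer as basal.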
gsp antag: gsp mutant antagonism; Potency, µM (highest dose often 76.9 µM), hits mostly inhibitors; AID 624288; 0.4% of 340,000 active; gsp-mutant cells, cAMP HTRF, 30 min; calls by dose curve; cell line not stated here;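 further: intracellular cAMP measured with PDE inhibitor Ro 20-1724 present during compound exposure; nearly all actives have a fitted effect of over 65% in size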
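Cells in G418 medium, seeded 16-24 h, 37C; buffer exchange to DPBS + 1 mM CaCl2, 0.5 mM MgCl2, 0.05% BSA; cpds in DMSO + […] (300 uM stock), 30 min 37C; HTRF cAMP detection.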
RXFP1 antag: blocks the human relaxin receptor RXFP1; Q9HBX9; HEK293-RXFP1, relaxin-stimulated cAMP HTRF, 30 min; hits give low values; activity change, negative = inhibition, % at 57.5 µM; 0.59% of 350,000 active; AID 1259400;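 active means activity change of -60% or lower, but not beyond a set lower limit; inconclusive means change between -60% and -40%, or beyond the set limit; inactive means change above -40%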
TRPV1 potentiator: enhances activation of the human vanilloid receptor TRPV1. AID 540277. Q8NER1. potentiation, % at 8.33 µM. TRPV1-expressing cells, Fluo-8 calcium influx, capsaicin EC20 potentiation. 0.02% of 320,000 active; in the data active means potentiation above about 80%; inconclusive means between about 30% and that limit
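TRPV1-expressing cells were cultured overnight at 35.5C and loaded with Fluo-8 calcium dye for 40 to 90 min at room temperature. After a 10 s baseline, compound was added and calcium influx was read kinetically for 3 min (ex 480/em 520 nm).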
Large screens that a line does not name were inactive. The list is not random: actives were taken first. Their share in the collection is about 1.1%.

Cc1cccc(N2CCN(S(=O)(=O)c3ccc4c(c3)NC(=O)CO4)CC2)c1C	gsp ag inconclusive
COCCN=c1scc(-c2ccco2)n1/N=C/c1ccc(O)c(O)c1O	gsp antag inconclusive, RXFP1 antag -103.8
Cc1cc(OC(C)C(=O)N(Cc2ccco2)Cc2ccccc2F)cc(C)c1Cl (stereo not given)	RXFP1 antag -72 (no result: TRPV1 ag, gsp ag, gsp antag, TRPV1 potentiator)
Cc1ccccc1OCCC(=O)OCC(=O)NCCNC(=O)COC(=O)CCOc1ccccc1C	RXFP1 antag -73
CCOC(=O)c1c(-c2ccccc2)cn2ccccc12	gsp ag inconclusive
C[C@@H]1C[C@H]2[C@@H]3CCC4=CC(=O)C=C[C@]4(C)[C@@]3(F)[C@@H](O)C[C@]2(C)[C@@]1(O)C(=O)COC(=O)c1ccncc1	none (no result: TRPV1 ag, gsp ag, RXFP1 agonist, gsp antag, TRPV1 potentiator)
O=C1N=C(N2CCCCC2)S/C1=C\c1ccc(Br)cc1	TRPV1 ag 86.6
CC(NCc1ccc(OCc2ccc(Cl)cc2)cc1)C(O)c1ccccc1 (stereo not given)	RXFP1 antag -99.9
O=C(N[C@H]1C/C=C\C[C@H](CC(=O)N(CCO)Cc2ccccc2)C(=O)NC[C@H](c2ccccc2)OC1=O)OCC1c2ccccc2-c2ccccc21	none (no result: TRPV1 ag, gsp ag, RXFP1 agonist, RXFP1 antag, TRPV1 potentiator)
COc1ccccc1/C=C1\SC(=S)N(Nc2nc(C)cc(C)n2)C1=O	none
N#C/C(=C\c1ccc[nH]1)C(=O)Nc1ccccc1F	gsp ag inconclusive
CCCCOC(=O)c1ccc(NC(=O)c2c(OC)cccc2OC)cc1	gsp ag 11.2µM
CN(C)CCN(Cc1ccsc1)c1ccccn1	none (no result: TRPV1 ag, gsp ag, RXFP1 agonist, gsp antag, TRPV1 potentiator)
CCN(CC)c1ccc(C(=O)NNC(=O)CCl)cc1	TRPV1 potentiator 123.5
Cc1ccc(C23CC4CC(CC(C(=O)N5CCN(C)CC5)(C4)C2)C3)cc1	none
CNC(=O)C1CCC(Cn2c(=O)c3sccc3n(CC(=O)Nc3ccccc3)c2=O)CC1 (stereo not given)	none (no result: TRPV1 ag, gsp ag, gsp antag, TRPV1 potentiator)
Cc1ccccc1OCCC(=O)OCC(=O)NC1CC1	none
Cc1ccc(NC(=O)C2CCN(S(=O)(=O)c3c(C)noc3/C=C/N(C)C)CC2)cc1	gsp ag inconclusive, RXFP1 antag -112, TRPV1 potentiator inconclusive
O=C(C1=C(O)C(=O)N(c2nccs2)C1c1ccccc1)c1cc2ccccc2o1 (stereo not given)	TRPV1 ag inconclusive, gsp ag inconclusive, RXFP1 agonist 15.8µM

Source: PubChem BioAssay (National Center for Advancing Translational Sciences (NCATS))
